From ChEMBL document CHEMBL3988442, “University of Dundee, Small-Polar-MMV Screening Library” (2021)
Among all 48,000 compounds or so, about 13,000 (27%) showed an effect of 50% or more. This is one part of the list.

These compounds were tested on Wolbachia pipientis (assay: Anti-Wolbachia Cell-Based Screen). Conditions: 5 µM.
Format: functional
Set-up: scale not given: in the data most compounds retested in dose-response had high values

| SMILES | Percent Effect |
| --- | --- |
| CCC(C)(C)NC(=O)C1CC(=O)N(CC2CC2)C1 (stereo not drawn) | 3.552% |
| CCC(C)(NCC(=O)NC(=O)NC)c1nc(C)cs1 (stereo not drawn) | -8.328% |
| C[C@@H]1C(=O)NC[C@H]2CN(Cc3ccc4c(c3)OCO4)C[C@H]21.O=C(O)C(F)(F)F | 109.9% |
| COc1ccc(OC)c(C(C)Nc2nc3c(C)nn(C)c3c(=O)n2C)c1 (stereo not drawn) | -10.12% |
| CCn1c(C)nnc1CN(C)C1CCN(CCOc2ccccc2)C1 (stereo not drawn) | 149.5% |
| O=C(CNc1ccc(OCC2CCOCC2)cc1)NCc1ccco1 | 93.4% |
| CC1(C(=O)N2CCOCC2)CNCCO1.Cl (stereo not drawn) | 81.13% |
| N#CC(NC(=O)c1cccc2c1OCCO2)c1ccc(F)cc1F (stereo not drawn) | -4.984% |
| COc1ncccc1CN1Cc2nccn2CC(CN2CCCC2)C1 (stereo not drawn) | 87.46% |
| COc1nc(C)c(C(=O)N2CCc3[nH]nc(Cc4ccccc4)c3C2)s1 | 2.938% |
| COc1ccc2[nH]c3c(c2c1)CN(c1cc(NCCO)nc(N)n1)CC3 | 97.63% |
| CN(C)CC(=O)N1CCc2ncnc(-c3ccsc3)c2CC1 | -2.469% |
| COCCCN1CCCC(c2nccn2CC2CCC2)C1 (stereo not drawn) | 85.63% |
| O=C(C1CCCO1)N1CCCn2c(nnc2Cn2cccn2)C1 (stereo not drawn) | -13.04% |
| CCNc1cc2c(nn1)CCN(C(=O)c1cccc3c1OCCO3)C2 | 1.992% |
| O=C(NCc1cccnc1)[C@@H]1C[C@H]2[C@H](CCN2c2ncc(F)cn2)O1.O=C(O)C(F)(F)F.O=C(O)C(F)(F)F | -1.497% |
| Cc1ccc(C(=O)N(C)Cc2c(C)noc2C)c(=O)[nH]1 | 0.555% |
| CSc1ccc(OCCN2CCC(n3cncn3)CC2)cc1 | 98.24% |
| CN1CCN(Cc2cn3c(n2)CN(CC2CC2)CC3)CC1 | 0.4207% |
| OCCN1CCN(Cc2coc(-c3cccc(F)c3)n2)CC1 | 105.3% |

| SMILES | Percent Effect |
| --- | --- |
| NC(=O)CN1CCC(NC2CCCCc3ccccc32)CC1 (stereo not drawn) | -5.758% |
| Cc1ccccc1SC1CCN(C(=O)[C@@H]2C[C@@H](N)CN2)CC1 | -21.68% |
| CN(CCn1ccc2ccccc21)C(=O)CS(C)(=O)=O | -3.366% |
| Cc1cc(C)c(CNC(=O)N2CCCC2c2cccn2C)c(=O)[nH]1 (stereo not drawn) | 1.985% |
| Cc1ccccc1NC(=O)NCCn1nc(C(F)(F)F)n(C)c1=O | 4.371% |
| O=C([C@@H]1Cc2[nH]cnc2CN1Cc1cc2ccccc2o1)N1CCCC1 | 9.512% |
| Cc1ncc(CNC(=O)Cc2ccc(Cl)cc2)c(C2CCCN2C)n1 (stereo not drawn) | -6.333% |
| COCCN(C)CCN1CC2(CCN(C3CCNCC3)CC2)OC1=O | 0.09435% |
| CNC(=O)N1CCC(=Cc2ccccc2)CC1 | -5.2% |
| Cc1cnn(CC2CCCN2C(=O)c2cccc(-n3cnnn3)c2)c1 (stereo not drawn) | -8.957% |
| Cc1noc([C@@H]2C[C@@H]3CCN(CC4CCOCC4)C[C@H]3O2)n1.O=C(O)C(F)(F)F | 8.264% |
| CCN(C)S(=O)(=O)NCC(O)c1cc2ccccc2s1 (stereo not drawn) | -28.91% |
| O=C(O)C(F)(F)F.O=C(O)C(F)(F)F.O[C@H]1CCN(CC2CC2)[C@H]1Cc1ccncc1 | 1.351% |
| COc1c(CNCCC(=O)Nc2cccc(C)n2)c(C(C)C)nn1C | -41.29% |
| O=C(c1cscn1)N1CCCC(n2cncn2)C1 (stereo not drawn) | 88.79% |
| COc1ccccc1CC1CCN(C(=O)CCN2CCOC2=O)CC1 | -13.03% |
| CCNc1cc2c(nn1)CCN(C(=O)c1ccnc(N(C)C)c1)C2 | -3.48% |
| Cc1cc(NC(=O)NCCc2ccc3c(c2)OCCO3)n(C)n1 | -3.946% |
| CCCN(CC1CC1)C(=O)Cn1ccccc1=O | -7.373% |
| CC(C)=CCN1CCN(C(=O)CSc2ccccn2)[C@H]2CS(=O)(=O)C[C@H]21 | 6.252% |

| SMILES | Percent Effect |
| --- | --- |
| Cc1occc1CNC(=O)C1CCCN1C(=O)C1CC1 (stereo not drawn) | -6.321% |
| CCn1c(C)cc(-c2csc(Cn3ccc(=O)[nH]c3=O)n2)c1C | -14.65% |
| COc1ccccc1CC(C)(C)NC(=O)CN(C)C(C)C | 3.69% |
| COCC1CN(Cc2ccoc2)Cc2cn(C)nc21 (stereo not drawn) | 2.216% |
| CCOCC1CN(CC2CCC2)Cc2nnn(CC3CC3)c21 (stereo not drawn) | 111.4% |
| Cc1cc(C)c(C(=O)NC(CN2CCCC2)c2ccccc2)c(=O)[nH]1 (stereo not drawn) | 1.71% |
| Cc1csc(S(=O)(=O)N2CCN(C)C3(CCC(=O)N(C)CC3)C2)c1 (stereo not drawn) | -20.06% |
| Cc1c(C)n(CC(O)CN2CCCCCC2)c2c(Cl)cccc12 (stereo not drawn) | 9.081% |
| O=C(Nc1ccc(CC(=O)N2CCCC2)cc1)NC1CC1 | 116.7% |
| Cn1nc(CNC(=O)CN2C(=O)CCC2=O)cc1C1CC1 | -2.201% |
| CCn1nc(C)c2nc(C(C)C)nc(N3CCCCC3)c21 | -10.35% |
| CCc1nccn1CC(=O)Nc1cccc(C(=O)N(C)C)c1 | 117.3% |
| CN(CC(N)=O)S(=O)(=O)c1ccc(F)cc1F | -1.274% |
| COCc1ccccc1C(=O)N1CCN(C2=NCC(C)(C)S2)CC1 | -20.33% |
| Cl.O=S1(=O)CCC(NCCn2cncc2-c2ccc3c(c2)CCCO3)C1 (stereo not drawn) | 81.24% |
| CCN1CCN(C(=O)c2cnc3c(cnn3C3CCCC3)c2)CC1 | 83.11% |
| Cc1csc(C2(NCCC(=O)N3CCOCC3)CCCC2)n1 | -0.7458% |
| COc1ccc(-c2cn3c(n2)CO[C@@H](CNCc2nccn2C)C3)cc1 | 1.884% |
